CF NFkB block: cystic fibrosis NF-kB activation inhibition; inhibition, % at 5 µM; KKLEB NF-kB-GFP reporter, PAF-induced, GFP fluorescence overnight; 360,000 tested, 0.86% active;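 active = at least 50% inhibition at 5 µM, scaled per plate between neutral and stimulator controls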;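 also: PAF is a Pseudomonas aeruginosa culture filtrate used as stimulus; plate controls were PAF-stimulated DMSO wells for no effect and unstimulated DMSO wells for full effect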
HIF-2a inh: HIF-2a inhibition. 786-0 RCC cells HIF-2a reporter, luciferase luminescence, overnight. 360,000 tested, 0.72% active. inhibition, % at 18.8 µM. AID 624352;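 active = inhibition of the luminescence signal of 40% or more relative to plate controls, in a single-dose primary screen at 18.75 µM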
KKLEB cytotox: CF airway cell cytotoxicity counter-screen; KKLEB CF airway cells viability, ATPlite luminescence, overnight; hits give low values; cells stimulated with P. aeruginosa culture filtrate; activity change (cytotoxicity), % at 5 µM; 360,000 tested, 0.36% active;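 active = corrected activity change at or below -50% at 5 µM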
Peg3 promoter: Peg3 promoter activity inhibition | inhibition, % at 20 µM | HeLa PEG-Prom luciferase reporter, luminescence, overnight | AID 588405 | 360,000 tested, 1.7% active;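 active = inhibition of at least 50% at 20 µM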
Shn3 3UTR inh: reduces Shn3 3'UTR luciferase signal in osteoblasts; Clone20 osteoblast Shn3 3'UTR firefly luciferase, 24 h; inhibition, % at 12.5 µM; 360,000 tested, 0.52% active;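 active = mean inhibition of at least 75% with every replicate also reaching 75%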;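 also: 0% = median of neutral control wells and 100% = pilot-screen positive control compound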
TRPM1 prom inh: reduces MITF-dependent TRPM1 promoter luciferase signal; inhibition, % at 12.5 µM; 330,000 tested, 0.83% active; SK-MEL-5 TRPM1 promoter luciferase, 24 h;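 active = mean inhibition across replicates of 60% or more, whatever share of single replicates reaches that level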
CF NFkB inh conf: CF NF-kB inhibition confirmation, single concentration; AID 602472; 1,300 tested, 64% active; KKLEB CF airway cells, PAF-induced NF-kB-GFP fluorescence, overnight; inhibition, % at 5 µM; shares compounds with CF NFkB block; in the data active = inhibition above about 40%;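 also: stimulus PAF is a Pseudomonas aeruginosa filtrate and not platelet activating factor; plate controls were DMSO wells with stimulus for no effect and unstimulated DMSO wells for full effect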
Mdm2-MdmX confirm: confirmation of inhibitors of human Mdm2/MdmX interaction, set 2; shares compounds with HIF-2a inh; SaOS-2 split-luciferase Mdm2/MdmX complementation, luminescence; inhibition, % at 8 µM; 740 tested, 99% active; AID 504601;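 active = mean inhibition of the luminescence signal across two replicates at or above 26 percent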
HIF-2a conf: HIF-2a inhibition, single concentration confirmation | shares compounds with HIF-2a inh | 786-0 RCC cells, HIF-2a luciferase reporter luminescence, overnight | inhibition, % at 18.8 µM | 1,800 tested, 56% active | AID 651580;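 active = mean inhibition across four replicates of at least 40 percent at the single tested concentration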
HIF-1a cs: inhibits HIF-1a reporter, a counter-screen for HIF-2a inhibitors | shares compounds with HIF-2a inh | MiaPaCa-2 HIF-1a luciferase reporter, desferoxamine, overnight | inhibition, % at 18.8 µM | 1,800 tested, 72% active | AID 651589;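 active = mean inhibition of the reporter signal across four replicates at the single tested dose of 50% or more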
Active calls of the source: *; nt = no result shown. In the library only some 2.8% were active in any assay of this set; here they are far more common.

SMILES	CF NFkB block	HIF-2a inh	KKLEB cytotox	Peg3 promoter	Shn3 3UTR inh	TRPM1 prom inh	CF NFkB inh conf	HIF-2a conf	HIF-1a cs	others
COc1ccc(OC)c(NC(=O)C2(C)CCN2CCOc2ccccc2)c1 (stereo not drawn)	4	4	-1	9	21	nt	nt	nt	nt
O=c1oc2ccccc2c(NC(c2ccccc2)c2ccccc2)c1[N+](=O)[O-]	9	10	0	35	14	-8	nt	nt	nt
CC(C)CN(C(=O)C1CSC2(C)CCC(=O)N12)c1c(N)n(Cc2ccccc2)c(=O)[nH]c1=O (stereo not drawn)	8	3	13	0	-5	8	nt	nt	nt
CC(C)C[C@@H](CN1CCCC1CN1C(=S)NC[C@@H]1Cc1ccc(O)cc1)N1C[C@H](Cc2ccc(O)cc2)N(CCc2ccccc2)C1=S (stereo partly drawn)	59*	-37	-11	91*	43	35	61*	nt	nt
N#C/C(=C\Nc1ccc(Cl)cc1)S(=O)(=O)c1ccccn1	-1	6	2	11	-3	-4	nt	nt	nt
CN(c1ncnc(N)c1[N+](=O)[O-])C1CCCCC1	84*	19	-1	31	9	-45	93*	nt	nt	Mdm2-MdmX confirm=87*
CC(=O)Nc1ccc(Nc2nc(-c3sc(NC(C)=O)nc3C)cs2)cc1	67*	68*	-14	34	9	19	87*	66*	91*
COC(=O)C1=C(C)NC(C)=C(C(=O)OC)C1C(=O)OCC(=O)N1CCCCC1C (stereo not drawn)	8	2	13	-4	7	1	nt	nt	nt
CCCCN(c1ccccc1)c1ncnc(N)c1[N+](=O)[O-]	76*	15	-15	12	-15	-20	93*	nt	nt	Mdm2-MdmX confirm=86*
C=C1C(=O)OC2CC1C(OC(C)=O)CC(C)=CCCC(C)=CCCC2(C)O (stereo not drawn)	94*	92*	-44	99*	94*	nt	32	92*	104*
CC(C(=O)Nc1ccc2c(c1)OCO2)N1CCC(N2CCCCC2)CC1 (stereo not drawn)	5	6	4	-2	-12	nt	nt	nt	nt
CS(=O)(=O)c1ccc(C(=O)OCC(=O)NC23CC4CC(CC(C4)C2)C3)cc1[N+](=O)[O-]	61*	92*	-16	100*	68	45	35	64*	94*
CCC(C)NC(=O)c1c(N)n(/N=C/c2ccccn2)c2nc3ccccc3nc12 (stereo not drawn)	2	-16	-4	47	1	5	nt	nt	nt
CCOC(=O)N1C(=O)[C@@](c2ccc(Cl)cc2)(C(C)C)N1C(=O)OCC	70*	68*	-16	100*	8	44	35	58*	85*
CC[n+]1ccccc1/C=C1\Sc2ccc(C)cc2N1C	-56	-8	-8	14	81	15	nt	nt	nt
CC(=O)NC(=S)Nc1sc2c(c1C(N)=O)CCC(C)C2 (stereo not drawn)	9	-250	2	-353	-61	-36	nt	nt	nt
Cc1onc(-c2ccccc2Cl)c1C(=O)Oc1cc(N)n(S(=O)(=O)c2ccc(F)cc2)n1	62*	23	-21	21	9	4	28	nt	nt
CC(C)n1nnnc1C1c2ccccc2C(=O)N1C1CC1 (stereo not drawn)	nt	-2	nt	nt	nt	nt	nt	nt	nt
O=c1c(O)c(-c2ccccc2)oc2cc(O)cc(O)c12	60*	-97	6	-203	-55	-47	62*	nt	nt
O=S(=O)(c1ccc(Br)cc1Cl)N1CCN(CCO)CC1	-12	10	7	3	-15	3	nt	nt	nt
CCCc1cc(-c2[nH]ncc2-c2ccc3c(c2)OCCCO3)c(O)cc1O	50*	46*	-5	69*	32	14	68*	30	81*
CN1CCN(S(=O)(=O)c2ccc(Sc3nnnn3-c3ccccc3)c([N+](=O)[O-])c2)CC1	88*	67*	-30	91*	87*	88*	64*	39	100*	Mdm2-MdmX confirm=102*
O=C(COC(=O)Cn1cc(C(F)(F)F)ccc1=O)NCc1ccccc1	-5	10	3	20	-10	5	nt	nt	nt
CCCN(CC)c1ncnc2[nH]ncc12	81*	14	6	16	-17	-17	63*	nt	nt
Oc1ccc(C[C@H]2CNC(=S)N2CC2CCCN2C[C@H](Cc2ccc(O)cc2)N2C[C@H](Cc3ccc(O)cc3)N(CC3CCCCCC3)C2=S)cc1 (stereo partly drawn)	62*	-43	-14	54*	72	72*	32	nt	nt
SMILES	CF NFkB block	HIF-2a inh	KKLEB cytotox	Peg3 promoter	Shn3 3UTR inh	TRPM1 prom inh	CF NFkB inh conf	HIF-2a conf	HIF-1a cs	others
Clc1ccc2c(N/N=C/c3ccccc3Br)ccnc2c1	-50	-27	-43	84*	21	83*	nt	nt	nt	Mdm2-MdmX confirm=103*
COc1ccc2[nH]c(=O)c3c(c2c1)OC(C)(C)C=C3	86*	22	-7	37	25	21	98*	nt	nt	Mdm2-MdmX confirm=98*
CCOc1ccc(Nc2nc(N(C)c3ccccc3)nc(N)c2[N+](=O)[O-])cc1	14	2	-16	8	-3	1	nt	nt	nt
COc1ccc(NC(=O)Cn2ncn3nc(-c4ccc(OC)cc4)cc3c2=O)cc1	54*	-16	-33	-11	1	6	55*	nt	nt
CCCCN1C(=O)C(=O)NC[C@@H]1Cc1ccc(O)cc1	nt	2	nt	nt	nt	nt	nt	nt	nt
O=S1(=O)CCC(NC(=S)SCCOc2ccccc2)C1 (stereo not drawn)	58*	50*	3	-7	0	32	86*	48*	67*
COc1ccc(NC(=O)N(C)C[C@H]2Oc3ccc(NC(=O)NC4CCCCC4)cc3C(=O)N([C@H](C)CO)C[C@@H]2C)cc1	14	2	4	0	-6	-1	nt	nt	nt
CCCC(=O)OCC1CN(Cc2ccco2)S(=O)(=O)c2c(F)cccc2O1 (stereo not drawn)	12	-2	-14	5	8	-5	nt	nt	nt
N#CC(C#N)=C1C=CC=CN1/C(=C\c1ccco1)C(=O)c1ccccc1	96*	91*	-35	99*	96*	104*	68*	98*	105*
O=C(Nc1ccc(S(=O)(=O)N2CCCCCC2)cc1)c1[nH]ncc1[N+](=O)[O-]	70*	40*	-12	-21	3	70*	-49	74*	88*
Cc1nnnn1/C(=C\c1ccccc1)C(=O)OCC(=O)Nc1cccc(S(=O)(=O)N(C)C)c1	63*	42*	-16	106*	-2	46	-51	79*	22
O=C(Nc1ccc(Cl)cc1)c1cc2c(cc1O)[nH]c1ccccc12	67*	-75	-63*	54*	-21	3	nt	nt	nt	Mdm2-MdmX confirm=102*

Screening results deposited in PubChem BioAssay by several laboratories.
